Experimental data: PubChem BioAssay (NCATS)
Inconclusive results are not listed. Entries that show only a call come without a potency. Unmarked numbers belong to inactive results. Active and inactive are the calls of the source. Calls come from the whole dose curve; as a rule, active = well fitted cell-killing curve with a large enough effect; inconclusive = small, poorly fitted or top-dose-only effect, or effect the other way; inactive = flat fitted curve, though single readings scatter.

Test system: CAOV3
Test: Primary qHTS to identify gynecologic anti-cancer compounds using libraries of approved drugs and bioactive compounds (AID 1345084); note: nearly all actives have a fitted effect of over 55% in size
Details: Gynecologic cancer cell panel viability, ATPlite luminescence, 48 h; series mostly up to 57.5 µM
Summary of the method: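 Luminescence from the ATPlite ATP-monitoring reagent indicates viable cell number; lower signal means cytotoxicity. Cells received compound 16 h after seeding and were exposed for 48 h across five concentrations.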
Potency is the fitted concentration of half-maximal effect.

Row | SMILES | Potency | activity change, negative = cytotoxicity
1 | CN(Cc1cccc(-c2ccncc2)c1)C(=O)Oc1ccc(-c2ccc(C(N)=O)cc2)cc1 | inactive | –
2 | CN(C(=O)C(c1ccccc1)c1ccccc1)[C@H](CN1CC[C@H](O)C1)c1ccccc1 | inactive | –
3 | C/C=C(\C)C(=O)OC1CC2C(CC=C3CC(OC4CC(OC)C(OC5CC(OC)C(OC6CC(OC)C(OC7CC(OC)C(O)C(C)O7)C(C)O6)C(C)O5)C(C)O4)CCC32C)C2(O)CCC(C(C)=O)C12C (stereo not given) | – | 3.23% [at 11.6 µM]
4 | CN=C(NS(=O)(=O)c1ccc(Cl)cc1)N1C[C@H](c2ccccc2)C(c2ccc(Cl)cc2)=N1 | inactive | –
5 | Cc1c(N[C@@H](c2nnc(-c3ccc(C#N)cc3)o2)[C@H](C)O)ccc(C#N)c1Cl | inactive | –
6 | CC12CCC3C(C1)c1c(cc(O)c(C(=O)c4ccccc4)c1OC3(C)C)O2 (stereo not given) | inactive | –
7 | CN1C(=O)[C@@H](Cc2c[nH]c3ccccc23)N=C(c2ccccc2F)c2ccccc21 | inactive | –
8 | CCCCCCC1C(=O)O[C@H](C)[C@H](NC(=O)c2cccc(NC=O)c2O)C(=O)O[C@@H](C)[C@@H]1OC(=O)CC(C)C (stereo not given in full) | 3.16 µM (active) | –
9 | C=C(C)[C@@]12O[C@@H]1[C@@]1(C)C(=CC2=O)CC[C@@H](OC(C)=O)[C@@H]1C | inactive | –
10 | c1ccc([C@@H]2C[C@H]2NC2CCNCC2)cc1 | inactive | –
11 | CC(C)[C@H]1OC(=O)[C@H](Cc2ccccc2)N(C)C(=O)[C@@H](C(C)C)OC(=O)[C@H](Cc2ccccc2)N(C)C(=O)[C@@H](C(C)C)OC(=O)[C@H](Cc2ccccc2)N(C)C1=O | inactive | –
12 | C=C1C2(C)CC3C(C)(O)C4=CC(=O)OC(C)(C)C4=CCC3(C)C13C(=O)OC(C)C3(O)C2=O (stereo not given) | inactive | –
13 | CN(C)[C@@H]1C(=O)C(C(N)=O)=C(O)[C@@]2(O)C(=O)C3=C(O)c4c(O)ccc(Cl)c4[C@@](C)(O)C3C[C@@H]12 (stereo not given in full) | inactive | –
14 | CC(=O)O[C@H]1C[C@]2(O)[C@@H]3CC[C@@H]4C[C@@H](O)CC[C@]4(C)[C@H]3CC[C@]2(C)[C@H]1c1ccc(=O)oc1 | 0.158 µM (active) | –
15 | CN1CCC2=C(C1)c1ccccc1Cc1ccccc12 | inactive | –
16 | C=C(C)C(=O)O[C@H]1[C@@H]2[C@H](C)C(=O)O[C@@H]2C[C@@H](C)[C@@H]2C=CC(=O)[C@]21C | 10 µM (active) | –
17 | CCOc1ccc(Oc2ccc(OCc3cc(F)ccc3F)cc2)c(N)c1 | inactive | –
18 | CCN1C[C@]2(COC)CC[C@H](O)[C@@]34C5C[C@@H]6[C@@H](OC)C[C@@](OC(C)=O)(C5[C@@H]6OC(C)=O)[C@H]([C@H](OC)C23)[C@@H]14 (stereo not given in full) | inactive | –
19 | CC(C)[C@H](NC(=O)c1nn(Cc2ccc(F)cc2)c2ccccc12)C(N)=O | inactive | –
20 | CCCN(CCC)[C@@H]1CCc2ccc3[nH]c(C#N)cc3c2C1 | inactive | –
21 | Cc1ccc2c(c1)[C@H]1CN(C)CC[C@H]1N2C(=O)CSc1nnnn1-c1ccc(Cl)cc1 | inactive | –
22 | COC1CCCC(C)OC(=O)Cc2cc(O)cc(O)c2C(=O)C1 (stereo not given) | inactive | –
23 | C[C@]12CC[C@H](O)C[C@@H]1CC[C@@H]1[C@@H]2CC[C@]2(C)C(=O)CC[C@@H]12 | inactive | –
24 | CC(=O)OC[C@]12[C@H](OC(C)=O)C(=O)[C@@H]3[C@@H](O)[C@@]14O[C@@]3(C)COC(=O)c1cccnc1[C@@H](C)[C@H](C)C(=O)O[C@@H]([C@H](OC(C)=O)[C@@H]2OC(C)=O)[C@]4(C)O | inactive | –
25 | C#C[C@]1(O)CC[C@H]2[C@@H]3CC[C@H]4Cc5nc6nc7ccccc7n6cc5C[C@]4(C)[C@H]3CC[C@@]21C | inactive | –
26 | CN1C(=O)N(c2ccc(C#N)c(C(F)(F)F)c2)C(=O)[C@@]1(CO)c1ccccc1 | inactive | –
27 | CCCCCn1cc(C(=O)Oc2cccc3cccnc23)c2ccccc21 | inactive | –
28 | C[C@]12CC[C@H](O)C[C@@]1(O)CC[C@@H]1[C@@H]2CC[C@]2(C)[C@@H](c3ccc(=O)oc3)CC[C@]12O | inactive | –
29 | COC(=O)C12C(=O)C(C)(O)C(=O)C1(C)C(C)=CC1C34CCC(OC3=O)C(C)(C)C4CCC12C (stereo not given) | inactive | –
30 | CC1=CC2OC3CC(O)[C@](C)([C@@]2(C)C(O)C1=O)[C@]31CO1 (stereo not given in full) | inactive | –
